NOMO-1 viab: STK33 inhibitor candidate reducing NOMO-1 cell viability; NOMO-1 AML viability, CellTiter-Glo luminescence, 72 h; inhibition, % (test concentration not listed); 37,000 tested, 7.5% active; in the data active means inhibition above about 80%; inconclusive means no clear call, values can overlap the other calls
PD-1 reverse act: activators reversing PD-1 mediated T-cell inhibition | primary human CD4 T cells, PD-L1 beads, CellTiter-Glo 96 h | activation, % (no concentration beside the values) | 29,000 tested, under 10 active | AID 2316; call rule not given here;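 further: 0% = median vehicle wells and 100% = positive control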
STK33 inh: blocks human STK33 kinase activity | Q9BYT3 | 27,000 tested, 0.44% active | ADP-Glo luminescence, MBP substrate | inhibition, % at 12.5 µM; in the data active means inhibition above about 20%; inconclusive means no clear call, values can overlap the other calls
Target sequence (Q9BYT3 whole entry, looked up): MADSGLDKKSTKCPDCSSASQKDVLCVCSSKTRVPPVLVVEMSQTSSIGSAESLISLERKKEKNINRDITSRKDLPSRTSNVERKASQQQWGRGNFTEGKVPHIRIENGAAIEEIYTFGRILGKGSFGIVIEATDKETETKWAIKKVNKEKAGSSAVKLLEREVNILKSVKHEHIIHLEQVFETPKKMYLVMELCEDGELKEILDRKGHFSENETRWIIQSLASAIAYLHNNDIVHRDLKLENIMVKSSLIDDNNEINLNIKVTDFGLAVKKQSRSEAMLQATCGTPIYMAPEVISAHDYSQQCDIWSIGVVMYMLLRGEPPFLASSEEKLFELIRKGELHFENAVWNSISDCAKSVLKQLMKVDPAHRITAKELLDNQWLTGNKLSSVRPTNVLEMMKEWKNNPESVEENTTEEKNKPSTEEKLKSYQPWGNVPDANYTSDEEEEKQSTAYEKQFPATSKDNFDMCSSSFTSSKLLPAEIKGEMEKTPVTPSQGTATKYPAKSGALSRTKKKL
* = called active by the depositor; ? = inconclusive; / = no result given; ! = not active in a repeat. This excerpt belongs to a sample that is enriched for hits.

SMILES	NOMO-1 viab	PD-1 reverse act	STK33 inh
CCN(CC(=O)Nc1cc(Cl)ccc1OC)S(=O)(=O)c1ccc(C)cc1	-12.0	1.0	-0.8
O=c1cc(-c2ccccc2)oc2cccc(O)c12	27.7	1.3	14.8
COc1ccc(CCN2C(=O)C(NC(=O)C(C)(C)C)(C(F)(F)F)C3=C2CC(C)(C)CC3=O)cc1OC (stereo not drawn)	3.6	1.7	-0.9
CCOC(=O)CC1=Nn2c(nnc2-c2cccs2)SC1	-3.4	1.9	2.7
Cc1cc([N+](=O)[O-])ccc1NC(=O)CSc1nnc(-c2ccccc2)o1	-8.2	0.4	3.9
O=C1C=CC(=O)c2c(O)c(Cl)c(Cl)c(O)c21	98.0*	-40.8	21.7*
Cc1cc2c(C(C)C)c(O)c(O)c(C=O)c2c(O)c1-c1c(C)cc2c(C(C)C)c(O)c(O)c(C=O)c2c1O	110.7*	/	-4.4
N#CC(C#N)=C(N)Nc1ccccc1	31.0	0.9	-1.8
Cc1ccccc1NS(=O)(=O)c1ccc(Cl)c(C(=O)Nc2ccccc2C(=O)O)c1	-8.3	/	-0.9
C=CCn1c(-c2cccs2)nc(-c2ccccc2)c1-c1ccccc1	120.5*	-5.4	1.1
Cc1onc(-c2c(Cl)cccc2Cl)c1NC(=O)N1CCCC1=O	16.4	-0.5	0.0
O=C(COc1ccc([N+](=O)[O-])cc1)Nc1ccccc1-c1nc2ccccc2s1	35.2	-1.3	0.4
CN1CCN(CCCN2c3ccccc3Sc3ccc(Cl)cc32)CC1	105.7*!	/	-0.7
C[C@H]1CN([C@@H](C)CO)C(=O)c2cc(NC(=O)Nc3ccccc3)ccc2O[C@H]1CN(C)CC1CCCCC1	10.9	2.0	-0.6
Cc1ccc(S(=O)(=O)Nc2ccc3c(c2)CC(=O)N([C@H](C)CO)C[C@@H](C)[C@@H](CN(C)CC2CCCCC2)O3)cc1	97.0*	-5.0	1.2
C[C@H](CO)N1C[C@H](C)[C@@H](CN(C)Cc2ccc(Cl)c(Cl)c2)Oc2ccc(NC(=O)Nc3ccc(C(F)(F)F)cc3)cc2C1=O	64.6	/	/
Cc1ccc2c(c1)-c1c(ssc1=S)C(C)(C)N2C(=O)C(C)C	19.3	1.1	/
Cc1coc(C)c1C(=O)CC1(O)C(=O)N(Cc2ccc(Cl)cc2)c2ccccc21 (stereo not drawn)	69.5	-1.6	6.8
C=CCNC(=O)C1(O)c2ccccc2NC(=O)N1c1ccccc1 (stereo not drawn)	-25.9	0.7	/
C[C@@H]1CN([C@H](C)CO)C(=O)c2cc(NS(=O)(=O)c3ccc(F)cc3)ccc2O[C@H]1CN(C)Cc1ccc2c(c1)OCO2	-6.0	/	/
COc1ccc(OC)c(S(=O)(=O)ON2C(=O)c3ccccc3C2=O)c1	119.1*	-14.8	-0.8
COc1ccc(S(=O)(=O)Nc2ccc3c(c2)C(=O)N([C@H](C)CO)C[C@H](C)[C@@H](CN(C)Cc2ccc(C(F)(F)F)cc2)OCCCC[C@@H](C)O3)cc1	?	/	-2.2
C[C@@H]1CN([C@@H](C)CO)C(=O)c2cccc(NC(=O)Nc3ccc(F)cc3)c2O[C@@H]1CN(C)Cc1ccc(-c2ccccc2)cc1	99.4*	-1.0	/
CC1CN(C2=NC(=O)/C(=C/c3ccccc3)S2)CC(C)O1 (stereo not drawn)	25.3	0.0	/
CC(C)NC(=O)Nc1ccc2c(c1)C(=O)N([C@H](C)CO)C[C@H](C)[C@H](CN(C)Cc1ccc(Cl)c(Cl)c1)OCCCC[C@@H](C)O2	100.7*	-6.5	1.5
SMILES	NOMO-1 viab	PD-1 reverse act	STK33 inh
COc1ccc(CN(C)C[C@H]2OCCCC[C@@H](C)Oc3ccc(NC(=O)Nc4ccc(OC)cc4)cc3C(=O)N([C@H](C)CO)C[C@@H]2C)cc1	8.3	-0.9	-3.0
C[C@@H]1CN([C@H](C)CO)C(=O)c2cc(NC(=O)Nc3ccc(F)cc3)ccc2O[C@H]1CN(C)C(=O)Nc1ccc(C(F)(F)F)cc1	78.1	-3.1	/
COc1ccccc1CNC(=O)c1cc(-c2ccccn2)nc2c(Cl)cccc12	92.1*	/	-0.2
O=C(CCCN1C(=O)c2ccccc2C1=O)Nc1cccc(Cl)c1	-8.5	/	0.4
Cc1ccc(Cl)cc1N(CC(=O)Nc1ccc(C(F)(F)F)cc1)S(C)(=O)=O	118.1*	-6.2	-2.1
Cc1cccc(OCC(=O)Nc2ccc(Cl)c(-c3nc4ccccc4s3)c2)c1	29.8	1.8	-1.5
C[C@@H]1CN([C@H](C)CO)C(=O)Cc2cc(NC(=O)Cc3cn(C)c4ccccc34)ccc2O[C@@H]1CN(C)C(=O)Nc1ccc(C(F)(F)F)cc1	5.9	-0.6	1.4
Cc1c(C)c(C)c(C(=O)/C=N/N)c(C)c1C	1.9	2.1	/
COC(=O)c1ccc(NC(=O)CN(c2ccc(F)cc2)S(C)(=O)=O)cc1	17.5	0.7	-3.9
O=S(=O)(c1cccc2c(Cl)cccc12)N1CCCNCC1	89.6*	-3.0	-14.4
O=C(NCc1ccco1)c1cc(-c2cccc(Cl)c2)nc2ccccc12	23.1	/	-4.0
Cc1csc2sc(-c3ccnc(SCc4ccccc4)n3)c(C)c12	-2.5	1.0	1.5
COc1ccc(S(=O)(=O)Nc2ccc3c(c2)CC(=O)N([C@@H](C)CO)C[C@H](C)[C@@H](CN(C)CC2CCCCC2)O3)cc1	108.8*	/	1.3
N#CC(C(=O)NCc1ccco1)c1ccccc1 (stereo not drawn)	42.0	-1.3	0.9
CNC(=O)CN(c1cccc(Cl)c1Cl)S(=O)(=O)c1ccc(C)cc1	7.4	1.1	1.0
COC(=O)c1ccc(C)c(NC(=O)CN(c2ccc(F)cc2)S(C)(=O)=O)c1	98.3*	0.4	-3.6
Cc1ccc(S(=O)(=O)Nc2ccc3c(c2)C(=O)N([C@H](C)CO)C[C@@H](C)[C@@H](CN(C)Cc2ccc(-c4ccccc4)cc2)O3)cc1	121.6*	-2.3	/
C[C@H]1CN([C@@H](C)CO)C(=O)c2cc(NS(=O)(=O)c3cccs3)ccc2O[C@@H]1CN(C)Cc1ccc(C(=O)Nc2ccccc2N)cc1	-20.4	-0.8	/
C[C@@H]1CN([C@H](C)CO)C(=O)c2cccc(NC(=O)CCCCCC(=O)Nc3ccccc3N)c2O[C@@H]1CN(C)S(=O)(=O)c1ccccc1	47.0	-0.7	/
FC(F)(F)c1ncncc1-c1nnnn1-c1ccccc1	-0.1	-0.9	/
Cc1cc(CNC(=S)Nc2ccc(S(N)(=O)=O)cc2)nn1C	4.9	0.8	1.7
CC(=O)Oc1ccc2c(=O)c(Oc3ccc(Cl)cc3)c(C)oc2c1	34.3	-2.6	/
C[C@@H]1CCCCO[C@H](CN(C)Cc2ccc(C(F)(F)F)cc2)[C@@H](C)CN([C@H](C)CO)C(=O)c2cc(NS(=O)(=O)c3ccc(Cl)cc3)ccc2O1	81.5*	/	2.1
C[C@H]1CN([C@@H](C)CO)C(=O)Cc2cc(NC(=O)Nc3ccc(C(F)(F)F)cc3)ccc2O[C@H]1CN(C)S(C)(=O)=O	89.7*	/	0.9
CC1=C(CCC2=CC(=O)OC2O)[C@@]2(C)CCC[C@]3(C)C(=O)OC(C1=O)[C@@H]32 (stereo partly drawn)	-2.5	-1.2	-0.7
CSc1nc(C)nc(N/C=C(\C#N)S(=O)(=O)c2ccc(C)cc2)n1	23.5	-0.3	/
C[C@@H]1CN([C@H](C)CO)C(=O)c2cc(NC(=O)Nc3ccccc3)ccc2O[C@@H]1CN(C)C(=O)Nc1cccc2ccccc12	90.4*	-4.9	/
CC(C)NS(=O)(=O)c1ccc(OCC(=O)O)cc1	-5.1	2.0	-5.0
